Screening results: PubChem, The Scripps Research Institute Molecular Screening Center
Rows were chosen to be rich in hits. Some 1.8% of all compounds tested hit in one or more screens of this group.
PAD4 FP inh: inhibitors of human PAD4; Q9UM07; recombinant PAD4, RCA probe fluorescence polarization; inhibition, % at 6.36 µM; 0.41% of 330,000 active; AID 485272;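 active = percent inhibition above a cutoff equal to the mean of all tested compounds plus 3 SD, cut at about 15% in these data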;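 also: 0% = PAD4 with RCA probe and DMSO and 100% = probe without PAD4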
PME-1 primary: PME-1 (human) inhibition; 0.53% of 320,000 active; Q9Y570; recombinant PME-1, FP-Rh probe fluorescence polarization; inhibition, % at 5.9 µM;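 active = inhibition above the campaign mean of all compounds plus 3 SD, cut at about 26% in these data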;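 also: competitive labeling of PME-1 active site by serine hydrolase directed probe; 0% = PME-1 with DMSO and 100% = wells lacking PME-1 enzyme; inhibitors block probe labeling so polarization falls and inhibition rises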
Fam108B inh: counter-screen for RBBP9 inhibitors: inhibitors of mouse Fam108B | recombinant Fam108B, FP-Rh probe fluorescence polarization | inhibition, % at 9.51 µM | 0.33% of 300,000 active | AID 1947;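 active = inhibition above the screen mean inhibition plus 3 SD, computed separately per campaign, cut at about 18% in these data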;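 also: inhibitors lower polarization as less probe binds the enzyme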
LYPLA2 counter: blocks human lysophospholipase 2, a PME1 counter-screen. recombinant LYPLA2, FP-Rh probe fluorescence polarization. inhibition, % at 5.9 µM. 0.38% of 320,000 active. AID 2177;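 active = inhibition above the screen-wide mean plus 3 SD, limit set per campaign, cut at about 26% in these data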;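 also: 0% = LYPLA2 with DMSO and 100% = wells lacking LYPLA2 enzyme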
Target sequence (O95372 whole entry, looked up): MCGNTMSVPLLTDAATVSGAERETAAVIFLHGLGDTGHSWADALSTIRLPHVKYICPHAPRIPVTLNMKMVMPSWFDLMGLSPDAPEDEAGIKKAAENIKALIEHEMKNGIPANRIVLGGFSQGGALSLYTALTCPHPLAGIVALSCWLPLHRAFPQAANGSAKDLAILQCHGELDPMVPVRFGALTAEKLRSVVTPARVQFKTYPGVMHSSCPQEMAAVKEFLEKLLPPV
GSTO1 counter: blocks human GSTO1 in RBBP9 counter-screen; P78417; recombinant GSTO1, activity-based probe fluorescence polarization; inhibition, % at 5.96 µM; 1.1% of 300,000 active; AID 1974;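 active = inhibition above the campaign mean inhibition plus 3 SD, cut at about 35% in these data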;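 also: 0% = GSTO1-1 with DMSO and 100% = wells lacking GSTO1-1 enzyme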
Target sequence (P78417 whole entry, looked up): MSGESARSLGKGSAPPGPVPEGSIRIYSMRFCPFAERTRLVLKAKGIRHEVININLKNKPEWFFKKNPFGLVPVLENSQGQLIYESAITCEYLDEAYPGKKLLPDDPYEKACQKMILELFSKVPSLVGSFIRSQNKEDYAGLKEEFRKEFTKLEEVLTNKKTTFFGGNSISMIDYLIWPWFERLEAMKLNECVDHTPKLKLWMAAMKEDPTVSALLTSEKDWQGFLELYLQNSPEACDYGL
LYPLA1 inh: LYPLA1 (human) inhibition in PME1 counter-screen; AID 2174; O75608; inhibition, % at 5.9 µM; 0.16% of 320,000 active; recombinant LYPLA1, FP-Rh probe fluorescence polarization;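 active = inhibition above the mean of all tested compounds plus 3 SD, set per campaign, cut at about 14% in these data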;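 also: inhibitors block serine hydrolase probe labeling of LYPLA1 so polarization falls; 0% = enzyme with DMSO and 100% = wells lacking LYPLA1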
GSTO1 inh conf: confirmation of human GSTO1 inhibitors; shares compounds with GSTO1 counter; recombinant GSTO1, probe fluorescence polarization; inhibition, % at 5.96 µM; 54% of 2,400 active; AID 2176;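 active = inhibition above the primary screen's cutoff, its mean inhibition plus 3 SD, cut at about 35% in these data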;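 also: loss of polarization as inhibitors block binding of rhodamine sulfonate ester activity probe; 0% = GSTO1 with DMSO and 100% = wells lacking GSTO1 enzyme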
GSTO1 recomb ABPP: blocks recombinant human glutathione S-transferase omega 1; inhibition, % at 1 µM; recombinant GSTO1, gel ABPP SE-Rh probe fluorescence; shares compounds with GSTO1 counter; 30% of 130 active;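 active = inhibition of the enzyme GSTO1 above about 75%, limit read from the data; inactive = inhibition below that limit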
The depositor's hits bear a star; x = not tested or not shown.

SMILES	PAD4 FP inh	PME-1 primary	Fam108B inh	LYPLA2 counter	GSTO1 counter	LYPLA1 inh	GSTO1 inh conf	others
Cc1ccc(N(Cc2cc(=O)[nH]c3ccccc23)C(=O)CCl)c(C)c1	4	4	3	-1	64*	-1	75*	GSTO1 recomb ABPP=27
O=C(CCl)N1c2ccccc2SCC1c1ccccc1 (stereo unspecified)	4	2	0	-1	86*	5	94*	GSTO1 recomb ABPP=75*
ClCc1csc(-c2ccc(Cl)cc2)n1	-1	-1	3	1	91*	1	101*	GSTO1 recomb ABPP=62
CCOC(=O)c1c(C)[nH]c(C(=O)OCC(=O)c2ccc3c(c2)NC(=O)CO3)c1C	0	-4	-2	4	-2	1	x
C(=N\Nc1nc2ccccc2s1)/c1ccccn1	1	13	4	-3	-11	1	x
Cc1cccc(CN2CCN(C(=O)CCl)CC2)c1	-2	7	3	1	96*	-3	99*	GSTO1 recomb ABPP=61
O=C(CN1CCOCC1)N/N=C/c1ccco1	-10	-2	-2	-1	-3	1	x
Cc1ccccc1-n1ncc2c([N+](=O)[O-])cc([N+](=O)[O-])cc21	-8	4	4	6	39*	1	3
O=C(N/N=C/c1ccccc1F)c1ccccc1OCc1ccccc1	-2	1	0	-6	2	-2	x
Cc1oc2cc(O)ccc2c(=O)c1-c1ccccc1	0	-2	1	5	5	1	x
CCC(Sc1nc(-c2ccccc2)c(C#N)c(=O)[nH]1)C(=O)Nc1nnc(C)s1 (stereo unspecified)	1	-7	-4	0	61*	0	63*
COc1ccc(/C=C2/C(=O)N(Cc3ccccc3)N=C2C)cc1	4	1	0	6	40*	6	7
O=C(CCc1nc2ccccc2c(=O)[nH]1)N1CCN(C/C=C/c2ccccc2)CC1	-3	2	2	15	-12	-1	x
O=C(OCC(=O)N1CCCC1=O)c1cccc([N+](=O)[O-])c1	-3	-2	5	7	1	-1	x
CCN(Cc1ccc2c(c1)OCO2)C(=O)CSc1ncnc2sccc12	1	9	x	-11	x	-4	x
CC(=O)Oc1ccc(OC(C)=O)c(S(=O)(=O)c2ccc(C)c(C)c2)c1	-1	-1	-3	0	47*	1	7
COc1cc(/C=C2\C(=O)N(c3ccc(S(N)(=O)=O)cc3)N=C2C)ccc1OC(=O)c1ccco1	-9	6	0	1	53*	4	10
O=[N+]([O-])c1cc(Br)cc(C=Nc2ccc3c(c2)OCO3)c1O	-1	14	7	3	43*	-3	38*
COc1ccc(S(=O)(=O)Nc2ccc(O)c3ccccc23)cc1	7	9	4	-1	70*	0	9
Cc1cc(=O)oc2cc(OCC(=O)N3CCC(C(N)=O)CC3)ccc12	1	3	2	3	-9	-2	x
CCCc1nc(SCC(=O)N2CCc3ccccc32)c2c(C)c(C)sc2n1	-1	-6	1	0	-2	1	x
COCCN(C(=O)COC(=O)c1cc2c(s1)CCC2)c1c(N)n(Cc2ccccc2)c(=O)[nH]c1=O	5	-12	14	2	52*	-3	36*
CC1=NN(c2ccc(C)c(C)c2)C(=O)C1C(c1cccc(O)c1)C1C(=O)N(c2ccc(C)c(C)c2)N=C1C (stereo unspecified)	77*	34*	10	10	51*	-2	32
O=S(=O)(/N=C/c1ccccc1O)c1cccs1	0	-4	5	-2	2	2	x
CCCOC(=O)CSC1=C(C#N)C(c2ccccc2OCC)C(C#N)C(=O)N1 (stereo unspecified)	2	2	9	4	71*	-2	0
Oc1ccc(/C=N/N2CCCCC2)c(O)c1O	-11	3	2	-1	46*	-1	14
Cc1occc1C(=O)N1CCN(S(=O)(=O)c2ccccc2)CC1	-1	2	4	-7	0	-1	x
